The source of these data is PubChem BioAssay (EPA / NIEHS).

Structures are written as SMILES. Active and inactive are the calls of the source. The calls were made as follows: active = hit-call score of the fitted dose curve at least 0.9, where 1 is the maximum; inactive = score below 0.9.

What all share (conditions): mRNA level, 48 h; actives raise or lower the signal
Read-out in test [1]: Interleukin 6 Receptor (IL6R), IL6R (gene 3570)
Kind of test: LTEA_HepaRG_IL6R: Life Technologies and Expression Analysis (LTEA) Assay for Interleukin 6 Receptor (IL6R) using HepaRG (AID 2283510). Summed up:
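Differentiated HepaRG cells, plated 48 h, then exposed in duplicate for 48 h in serum-free induction medium to 8 half-log concentrations (top 100 uM, 0.5% DMSO). IL6R mRNA measured by TaqMan qRT-PCR, normalized to ACTB/GAPDH/POLR2A; bidirectional fit vs DMSO.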

Read-out in test [2]: Potassium channel subfamily K member 1 (KCNK1), KCNK1 (gene 3775)
The test can be described thus: LTEA_HepaRG_KCNK1: Life Technologies and Expression Analysis (LTEA) Assay for Potassium channel subfamily K member 1 (KCNK1) using HepaRG (AID 2283511). In short, it runs like this:
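Gain or loss of KCNK1 mRNA is the read-out, quantified by qRT-PCR against three housekeeping genes after 48 h chemical treatment of human HepaRG liver cells. Concentrations ran from 100 uM downward in half-log steps, vehicle 0.5% DMSO.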

Read-out in test [3]: Keratin 19 (KRT19), KRT19 (gene 3880)
The test can be described thus: LTEA_HepaRG_KRT19: Life Technologies and Expression Analysis (LTEA) Assay for Keratin 19 (KRT19) using HepaRG (AID 2283512). In short, it runs like this:
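Gene-expression endpoint in the human liver line HepaRG after 48 h exposure to up to 100 uM test chemical with 0.5% DMSO vehicle; KRT19 mRNA by qRT-PCR, analyzed bidirectionally versus DMSO.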

Read-out in test [4]: JUN Transcription Factor, JUN (gene 3725)
Kind of test: LTEA_HepaRG_JUN: Life Technologies and Expression Analysis (LTEA) Assay for JUN Transcription Factor using HepaRG (AID 2283513). In short, it runs like this: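 HepaRG cells, 48 h post-plating, exposed 48 h in serum-free induction medium to 8-point half-log series (top 100 uM, 0.5% DMSO), duplicate; mRNA by qRT-PCR (TaqMan, Fluidigm), normalized to ACTB/GAPDH/POLR2A; bidirectional fit vs DMSO.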

Read-out in test [5]: Lipase C (LIPC), LIPC (gene 3990)
The test can be described thus: LTEA_HepaRG_LIPC: Life Technologies and Expression Analysis (LTEA) Assay for Lipase C (LIPC) using HepaRG (AID 2283514). Summed up: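 Read-out is LIPC transcript level by TaqMan qRT-PCR, normalized to three housekeeping genes, after 48 h chemical treatment of human HepaRG liver cells. Curves span eight concentrations topping at 100 uM; activity in either direction scored relative to 0.5% DMSO.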

Read-out in test [6]: Lipoprotein lipase (LPL), LPL (gene 4023)
The test can be described thus: LTEA_HepaRG_LPL: Life Technologies and Expression Analysis (LTEA) Assay for Lipoprotein lipase (LPL) using HepaRG (AID 2283515). In short, it runs like this:
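Read-out is LPL transcript level by qRT-PCR, normalized to three housekeeping genes and fitted bidirectionally against the DMSO control. Human HepaRG cells received chemicals for 48 h at up to 100 uM.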

Read-out in test [7]: MicroRNA 122 (MIR122), gene 406906
Kind of test: LTEA_HepaRG_MIR122: Life Technologies and Expression Analysis (LTEA) Assay for MicroRNA 122 (MIR122) using HepaRG (AID 2283516). Also: the transcript read is the microRNA miR-122. Summed up: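 Differentiated human HepaRG cells in serum-free induction medium exposed 48 h to 8 half-log concentrations from 100 uM in 0.5% DMSO, duplicate. MIR122 quantified by Fluidigm TaqMan qRT-PCR, normalised to ACTB, GAPDH, POLR2A; fold change fitted bidirectionally versus DMSO.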

Read-out in test [8]: matrix metalloproteinase-10 (MMP10), MMP10 (gene 4319)
The test can be described thus: LTEA_HepaRG_MMP10: Life Technologies and Expression Analysis (LTEA) Assay for matrix metalloproteinase-10 (MMP10) using HepaRG (AID 2283517). Summed up:
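Gain or loss of MMP10 mRNA is fitted relative to the 0.5% DMSO vehicle. The human hepatic line HepaRG receives a 48-hour serum-free exposure, in duplicate, with a maximum concentration of 100 uM.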

Read-out in test [9]: MYC, MYC (gene 4609)
The test can be described thus: LTEA_HepaRG_MYC: Life Technologies and Expression Analysis (LTEA) Assay for MYC using HepaRG (AID 2283518). Summed up: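 Cells are thawed, plated and cultured 48 h, then treated for 48 h with test chemicals (eight half-log concentrations from 100 uM, 0.5% DMSO vehicle). RNA is isolated and MYC expression quantified by qRT-PCR against three housekeeping genes.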

Read-out in test [10]: matrix metalloproteinase-3 (MMP3), MMP3 (gene 4314)
Kind of test: LTEA_HepaRG_MMP3: Life Technologies and Expression Analysis (LTEA) Assay for matrix metalloproteinase-3 (MMP3) using HepaRG (AID 2283519). In short, it runs like this: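 HepaRG, human; 48 h dosing, 8 conc. (max 100 uM, half-log), duplicate, 0.5% DMSO. Readout: MMP3 transcript by Fluidigm TaqMan qRT-PCR, ACTB/GAPDH/POLR2A-normalised. Gain or loss fitted vs DMSO.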

Read-out in test [11]: Paternally Expressed 10 (PEG10), PEG10 (gene 23089)
Kind of test: LTEA_HepaRG_PEG10: Life Technologies and Expression Analysis (LTEA) Assay for Paternally Expressed 10 (PEG10) using HepaRG (AID 2283520). In short, it runs like this:
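Differentiated HepaRG cells exposed 48 h in serum-free induction medium to eight half-log concentrations topping at 100 uM, 0.5% DMSO, in duplicate. PEG10 mRNA quantified by TaqMan qRT-PCR, normalized to ACTB, GAPDH and POLR2A; bidirectional fit versus DMSO.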

Read-out in test [12]: Protein phosphatase 2A (PPP2R4), PTPA (gene 5524)
The test can be described thus: LTEA_HepaRG_PPP2R4: Life Technologies and Expression Analysis (LTEA) Assay for Protein phosphatase 2A (PPP2R4) using HepaRG (AID 2283522). Summed up: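 Differentiated human HepaRG cells in serum-free induction medium were exposed 48 h to 8 concentrations (top 100 µM, half-log steps, duplicate) in 0.5% DMSO. PPP2R4 mRNA was measured by TaqMan qRT-PCR, normalised to ACTB, GAPDH and POLR2A, and fitted bidirectionally versus DMSO.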

Read-out in test [13]: Phosphatase and tensin (PTEN), PTEN (gene 5728)
The test can be described thus: LTEA_HepaRG_PTEN: Life Technologies and Expression Analysis (LTEA) Assay for Phosphatase and tensin (PTEN) using HepaRG (AID 2283523). In short, it runs like this:
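Read-out is PTEN transcript level by multiplexed TaqMan qRT-PCR after 48 h chemical treatment of human HepaRG cultures in serum-free induction medium. Concentrations spanned 100 uM downward in half-log steps, 0.5% DMSO throughout; activity fitted in both directions against vehicle.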

Read-out in test [14]: solute carrier (SLC22A1), SLC22A1 (gene 6580)
Kind of test: LTEA_HepaRG_SLC22A1: Life Technologies and Expression Analysis (LTEA) Assay for solute carrier (SLC22A1) using HepaRG (AID 2283524). In short, it runs like this: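 HepaRG (human liver line), 48 h dosing in serum-free induction medium; 8 conc., half-log down from 100 uM, 0.5% DMSO vehicle, duplicates. Endpoint: SLC22A1 mRNA, qRT-PCR, housekeeping-normalized; gain/loss fit vs DMSO.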

Read-out in test [15]: Pyruvate Dehydrogenase Kinase 4 (PDK4), PDK4 (gene 5166)
The test can be described thus: LTEA_HepaRG_PDK4: Life Technologies and Expression Analysis (LTEA) Assay for Pyruvate Dehydrogenase Kinase 4 (PDK4) using HepaRG (AID 2283525). Summed up:
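In this multiplexed human HepaRG expression assay, cells are treated 48 h with test chemicals across an eight-point range starting at 100 uM. PDK4 mRNA changes, normalized to ACTB/GAPDH/POLR2A, are fitted in both directions relative to vehicle.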

Read-out in test [16]: NAD(P)H dehydrogenase [quinone] 1 (NQO1), NQO1 (gene 1728)
Kind of test: LTEA_HepaRG_NQO1: Life Technologies and Expression Analysis (LTEA) Assay for NAD(P)H dehydrogenase [quinone] 1 (NQO1) using HepaRG (AID 2283526). In short, it runs like this:
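Differentiated human HepaRG cells in serum-free induction medium, dosed in duplicate for 48 h at 8 half-log concentrations up to 100 uM in 0.5% DMSO. NQO1 mRNA by qRT-PCR normalized to ACTB, GAPDH, POLR2A; bidirectional fit versus DMSO baseline.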

Read-out in test [17]: Nuclear factor erythroid 2-related factor 2 (Homo sapiens) (UniProt Q16236)
Kind of test: LTEA_HepaRG_NFE2L2: Life Technologies and Expression Analysis (LTEA) Assay for Nuclear factor erythroid 2-related factor 2 (NFE2L2) Transcription Factor using HepaRG (AID 2283527). Summed up: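 Transcript level of NFE2L2 is the read-out, measured by microfluidic TaqMan qRT-PCR and normalized to three housekeeping genes. Human HepaRG cultures received test chemical for 48 h at up to 100 uM in half-log steps. Gain or loss of signal is fitted relative to 0.5% DMSO.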

Read-out in test [18]: succinate dehydrogenase complex iron sulfur subunit B (SDHB), SDHB (gene 6390)
Kind of test: LTEA_HepaRG_SDHB: Life Technologies and Expression Analysis (LTEA) Assay for succinate dehydrogenase complex iron sulfur subunit B (SDHB) using HepaRG (AID 2283528). In short, it runs like this:
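SDHB transcript level read by TaqMan qRT-PCR, housekeeping-normalised (ACTB, GAPDH, POLR2A), after 48 h chemical treatment of plated HepaRG cells; eight concentrations top 100 uM, half-log steps, 0.5% DMSO, duplicates; fitted both directions against DMSO.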

Read-out in test [19]: Signal transducer and activator of transcription 3 (Homo sapiens) (UniProt P40763)
The test can be described thus: LTEA_HepaRG_STAT3: Life Technologies and Expression Analysis (LTEA) Assay for Signal transducer and activator of transcription (STAT3) using HepaRG (AID 2283529). In short, it runs like this: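 Read-out is STAT3 mRNA level by qRT-PCR, normalized to three housekeeping genes, in human HepaRG liver cells treated for 48 h. Concentrations ran from 100 uM downward in half-log steps; curves were fitted for gain or loss relative to 0.5% DMSO.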

Chain of Signal transducer and activator of transcription 3 (Homo sapiens) (P40763 whole entry, looked up): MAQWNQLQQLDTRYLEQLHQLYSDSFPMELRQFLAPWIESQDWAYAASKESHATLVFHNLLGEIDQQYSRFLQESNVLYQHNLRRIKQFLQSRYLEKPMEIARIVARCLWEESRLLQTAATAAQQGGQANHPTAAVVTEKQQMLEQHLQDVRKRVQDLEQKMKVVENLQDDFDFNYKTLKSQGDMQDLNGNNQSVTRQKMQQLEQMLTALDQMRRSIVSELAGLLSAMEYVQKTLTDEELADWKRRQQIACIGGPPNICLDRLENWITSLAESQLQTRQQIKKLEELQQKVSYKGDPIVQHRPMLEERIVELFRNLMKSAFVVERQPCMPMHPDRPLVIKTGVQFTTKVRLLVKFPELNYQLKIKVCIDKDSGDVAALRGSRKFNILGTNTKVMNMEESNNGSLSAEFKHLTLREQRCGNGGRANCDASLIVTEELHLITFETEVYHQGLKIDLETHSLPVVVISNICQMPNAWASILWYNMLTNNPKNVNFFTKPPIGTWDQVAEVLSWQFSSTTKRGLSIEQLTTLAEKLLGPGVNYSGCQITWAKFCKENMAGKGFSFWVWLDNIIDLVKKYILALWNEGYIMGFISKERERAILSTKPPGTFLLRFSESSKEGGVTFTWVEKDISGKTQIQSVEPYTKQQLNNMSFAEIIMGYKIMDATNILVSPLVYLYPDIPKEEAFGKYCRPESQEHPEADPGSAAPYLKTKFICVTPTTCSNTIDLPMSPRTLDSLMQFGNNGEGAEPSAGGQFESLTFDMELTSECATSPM
Chain of Nuclear factor erythroid 2-related factor 2 (Homo sapiens) (Q16236 whole entry, looked up): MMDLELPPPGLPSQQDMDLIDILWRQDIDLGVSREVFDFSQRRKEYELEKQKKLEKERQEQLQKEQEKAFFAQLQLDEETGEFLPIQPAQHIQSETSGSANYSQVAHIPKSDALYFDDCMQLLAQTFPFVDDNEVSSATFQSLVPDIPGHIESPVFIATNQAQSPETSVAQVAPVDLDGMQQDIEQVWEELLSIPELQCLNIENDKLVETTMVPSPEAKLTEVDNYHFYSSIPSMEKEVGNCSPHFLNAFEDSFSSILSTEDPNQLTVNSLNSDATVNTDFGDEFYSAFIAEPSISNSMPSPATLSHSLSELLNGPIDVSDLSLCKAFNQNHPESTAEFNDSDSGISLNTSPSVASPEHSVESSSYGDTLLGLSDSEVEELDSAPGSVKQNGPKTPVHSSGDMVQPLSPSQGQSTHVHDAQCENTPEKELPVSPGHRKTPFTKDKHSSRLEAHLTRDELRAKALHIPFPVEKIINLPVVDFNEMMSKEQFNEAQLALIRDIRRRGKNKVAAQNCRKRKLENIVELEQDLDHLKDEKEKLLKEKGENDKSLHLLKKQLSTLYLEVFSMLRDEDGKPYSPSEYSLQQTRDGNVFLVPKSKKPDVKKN

Regarding `CCCCOCN(C(=O)CCl)c1c(CC)cccc1CC`, the outcome in [1], in [2], in test [3], in test [4], in [5] and in [6] was inactive. Besides, the result in test [7], in test [8], in [9], in test [10], in test [11] and in test [12] was inactive. For the same compound, the result in [13], in test [14], in test [16], in [17], in [18] and in [19] was inactive. For the same compound, the AC50 in [15] is 50 µM (active).
On to `OC(c1ccc(Cl)cc1)(c1ccc(Cl)cc1)C(Cl)(Cl)Cl`, for which the compound was called inactive in test [1], in test [4], in test [6], in test [11], in test [12] and in test [18]. Moreover, in test [19], the compound was called inactive. For the same compound, the half-maximal activity concentration (AC50) was 50 µM (active) in test [2]; 50 µM (active) in test [3]; 77.7 µM (active) in [5]; 64.9 µM (active) in test [7]; 67.2 µM (active) in [8]; 73.7 µM (active) in test [9]. Moreover, the AC50 in test [10] was 50 µM (active); in test [13], 78.4 µM (active); in [14], 81.9 µM (active); in test [15], 80.5 µM (active); in test [16], 93 µM (active); in test [17] it was 71 µM (active).
Turning to `Nc1c(Cl)c(F)nc(OCC(=O)O)c1Cl`, the compound was classed as inactive in test [1], in test [2], in test [3], in test [4], in test [5] and in test [6]. The call in test [7], in [8], in test [9], in [10], in [11] and in test [12] was inactive. For the same compound, the compound was called inactive in test [13], in [14], in test [15], in [16], in test [17] and in [18]. In addition, in test [19], the result was inactive.
Turning to `N#CN=C1SCCN1Cc1ccc(Cl)nc1`, the call in [1], in test [2], in test [3], in test [4], in test [5] and in [6] was inactive. In addition, the compound was classed as inactive in [7], in test [8], in test [9], in test [10], in test [11] and in test [12]. For the same compound, the compound was classed as inactive in [13], in test [14], in [15], in [16], in [17] and in test [18]. Also, in test [19], the compound was classed as inactive.
Turning to `CCOC(=O)C(C)OC(=O)c1cc(Oc2ccc(C(F)(F)F)cc2Cl)ccc1[N+](=O)[O-]` (centres undefined), the outcome in [1], in test [2], in test [4], in [5], in test [6] and in [7] was inactive. Also, the compound was called inactive in test [8], in test [9], in [12], in test [13], in test [14] and in test [16]. Further, the compound was called inactive in test [17], in [18] and in [19]. Further, the half-maximal activity concentration (AC50) in test [3] was 13.3 µM (active); in [11] it was 9.92 µM (active); in [15], 14.3 µM (active).

Broadly, the AC50 is the midpoint of the concentration-response curve, whichever way the signal moves.
